These results are taken from PubChem BioAssay (NCI).

The panel holds about 79,000 compounds, 15% with a hit somewhere; the sample as a whole holds those more often. Unmarked numbers belong to inactive results. Active and inactive are the calls of the source. Rule as the data show it: active = growth inhibition above about 70%; inactive = the rest. Where a SMILES comes first, the peptide text is derived from it. [ ]: non-standard residue; d: D form. The star is where a group is joined. ξ: configuration not given here. NMeY = CN[C@@H](Cc1ccc(O)cc1)C(=O)O; Cbz = O=C(OCc1ccccc1)*; ξA = CC(N)C(=O)O

A short description of the first test: NCI Yeast Anticancer Drug Screen. Data for the cln2 rad14 strain (AID 165).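 Also: 0% = growth equal to vehicle treated cultures.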 The following applies: S. cerevisiae cln2 rad14 strain, at 50.0 µM, hits give high values. In outline: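 The screen exposed genetically defined yeast (cln2 rad14) to test compounds and scored growth inhibition relative to vehicle-treated controls.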
Turning to `O=C1CCC(=O)O1`, the growth inhibition was 6.45%.

`O=C1C2C3C=CC(CC3)C2C(=O)C2C3C=CC(C3)C12` (stereo not given): the growth inhibition is -14.8%.

On to `COc1ccc2c3c(c(C(=O)O)oc13)CCC2`, for which the growth inhibition is -5.8%.

With `COc1ccc2nc3cc(Cl)ccc3c(NCCCNCCCNc3c4ccc(Cl)cc4nc4ccc(OC)cc34)c2c1`, the growth inhibition was 3.5%.

For `CC(c1ccccc1)C1OCC(CCCCO)O1` (stereo not given), the growth inhibition was 0.55%.

Consider `CCc1cccc(CC)c1N=C(NC(=O)c1ccc(Br)cc1)SC`, for which the growth inhibition is -6.75%.

Take `Oc1ccc(NCc2ccccc2)cc1`: the growth inhibition is -3.15%.

On to `COc1cccc(NC(=S)NC(=O)c2ccccc2)c1`, for which the growth inhibition is 37%.

With `C/C(CC(O)(C(F)(F)F)C(F)(F)F)=N\NC(N)=S`, the growth inhibition was 9.55%.

Consider `Cc1ccc(C(C(=O)O)c2ccc(C)cc2)cc1`, for which the growth inhibition is 27.4%.

With `CC1CC([NH-])C([NH-])C(C)(C)C1.[Cl][Pt+2][Cl]` (stereo not given), the growth inhibition is -12.2%.

In the case of `Cc1[nH]c2ccccc2c1C(=O)Cc1ccc(Cl)cc1Cl`, the growth inhibition was -4.35%.

In the case of `CC(=O)Nc1ccc(S(=O)(=O)Oc2noc3ccc(Br)cc23)cc1`, the growth inhibition is -4.5%.

With `CCCCC(CCCC)NCC(C)OC(=O)c1ccc(N)cc1` (stereo not given), the growth inhibition is -26.8%.

In the case of `O=C(Nc1c(Cl)cccc1Cl)Oc1cccnc1`, the growth inhibition was 2.55%.

On to `c1nnco1`, for which the growth inhibition was 5.5%.

In the case of `O=C/C=C/N=c1ccn(O)cc1`, the growth inhibition was -2.1%.

For `CO/N=C1\C(O)CC2C(C)(CCC3C2(C)CCC2(C)C4CC(C)(C)CCC4(C)CCC32C)C1C` (stereo not given), the growth inhibition is -14.1%.

`CC(C)(C)OC(=O)NC(Cc1ccccc1)C(=O)OCN1C(=O)C2C3C=CC(C2C1=O)C1C2C(=O)N(COC(=O)C(Cc4ccccc4)NC(=O)OC(C)(C)C)C(=O)C2C31` (stereo not given): the growth inhibition was -6.55%.

As to `CC1=NN(C(=O)c2ccncc2)C(=O)C1N=Nc1ccc([N+](=O)[O-])cc1Cl` (stereo not given), the growth inhibition was -26.1%.

For the molecule `Cc1ccc(C2(C)CC/C(=N/N=C3/CCC(C)(c4ccc(C)c(C)c4)c4cc(C)c(C)cc43)c3cc(C)c(C)cc32)cc1C` (stereo not given), the growth inhibition was -40.6%.

As for `O=S(=O)(N=N/C=C1\C=CC=CN1O)c1cccs1`, the growth inhibition was -1.15%.

On to `O=C(/C=C(\C(=O)c1ccccc1)c1ccccc1)c1ccc(Cl)cc1`, for which the growth inhibition is 1.05%.

For the molecule `C=CCSc1nc2ccc(NCn3c(=S)sc4ccccc43)cc2s1`, the growth inhibition was 47.1%.

As for `CCC/C=C/C=C\C(=O)O[C@@H]1[C@@H](C)[C@]2(O)[C@@H]3C=C(C)C(=O)[C@H]3CC(COC(C)=O)=C[C@H]2[C@@H]2C(C)(C)[C@]12OC(C)=O`, the growth inhibition is 11.9%.

For `O=C1CCCCC1O` (stereo not given), the growth inhibition was 0.05%.

With `COc1ccc(C[C@@H](C(=O)N[C@@H](C)C(N)=O)N(C)C(=O)[C@@H]2CCCN2C(=O)[C@H](CC(C)C)NC(=O)C(C)NC(=O)OCc2ccccc2)cc1` (stereo not given in full) (Cbz-[ξA]LP[NMeY](Me)A-NH2), the growth inhibition was -4%.

Take `Cc1ccc(N=Nc2ccc(C)cc2NC(=O)c2ccc(Cl)cc2)cc1`: the growth inhibition was -7.8%.

As to `O=C1c2ccc3ccccc3c2C(=O)c2ccc3ccccc3c21`, the growth inhibition was -30.2%.

Take `CCOC(=O)c1c(-c2ccc(OC)cc2)c(C#N)c(=S)n(C2OC(COC(C)=O)C(OC(C)=O)C(OC(C)=O)C2OC(C)=O)c1-c1ccccc1` (stereo not given): the growth inhibition was 21.6%.

For `COc1ccc(C(=O)Oc2ccccc2C)cc1`, the growth inhibition is -11%.

As for `O=C1Oc2cc3c(c4cccc1c24)O[C@H](c1ccccc1)[C@@H](c1ccccc1)[C@@H]3c1ccc(Cl)cc1`, the growth inhibition was -5.15%.

Turning to `CN1C(=O)C(=O)n2c(cc3ccccc32)C1=O`, the growth inhibition is 6.2%.

On to `Cc1cc(C)c(C2CNCc3cc4c(cc32)CNCC4c2c(C)cc(C)cc2C)c(C)c1` (stereo not given), for which the growth inhibition is -44.9%.

Take `NCCO`: the growth inhibition is -3.6%.

Regarding `Cc1ccc(S(=O)(=O)Nc2nc3ccccc3c(=O)n2C2CCCCC2)cc1`, the growth inhibition is 2.1%.

Consider `O=C1OC(c2ccc3c(c2)CCCC3)=C/C1=C/c1ccc2c(c1)OCO2`, for which the growth inhibition is -25.1%.

For `O=C(Nc1cccc2ccccc12)OCC1CC1`, the growth inhibition is -6.2%.

As to `O=C1OCC2C(=O)N3Cc4cc5ccccc5nc4C3CC12` (stereo not given), the growth inhibition was 8.85%.

In the case of `C/C(=N/NC(=O)NN)c1cccc(O)c1`, the growth inhibition is 2.15%.

A further test is described as follows: NCI Yeast Anticancer Drug Screen. Data for the bub3 strain (AID 167). The following applies: S. cerevisiae bub3 mutant strain, at 50.0 µM, hits give high values. In outline:
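Inhibition values come from growth of compound-treated mutant yeast normalised to vehicle-treated controls.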
Turning to `O=C1CCC(=O)O1`, the growth inhibition is 3.95%.

Turning to `O=C1C2C3C=CC(CC3)C2C(=O)C2C3C=CC(C3)C12` (stereo not given), the growth inhibition was -1.45%.

As to `COc1ccc2c3c(c(C(=O)O)oc13)CCC2`, the growth inhibition is -15.3%.

As for `COc1ccc2nc3cc(Cl)ccc3c(NCCCNCCCNc3c4ccc(Cl)cc4nc4ccc(OC)cc34)c2c1`, the growth inhibition was -6%.

Take `CC(c1ccccc1)C1OCC(CCCCO)O1` (stereo not given): the growth inhibition is -15.1%.

For `CCc1cccc(CC)c1N=C(NC(=O)c1ccc(Br)cc1)SC`, the growth inhibition is -17.1%.

With `Oc1ccc(NCc2ccccc2)cc1`, the growth inhibition is 21.6%.

For `COc1cccc(NC(=S)NC(=O)c2ccccc2)c1`, the growth inhibition was 95.6% (active).

Regarding `C/C(CC(O)(C(F)(F)F)C(F)(F)F)=N\NC(N)=S`, the growth inhibition is 7.1%.

Regarding `Cc1ccc(C(C(=O)O)c2ccc(C)cc2)cc1`, the growth inhibition was 22.1%.

As to `CC1CC([NH-])C([NH-])C(C)(C)C1.[Cl][Pt+2][Cl]` (stereo not given), the growth inhibition is -10.8%.

`Cc1[nH]c2ccccc2c1C(=O)Cc1ccc(Cl)cc1Cl`: the growth inhibition is 23.8%.

In the case of `CC(=O)Nc1ccc(S(=O)(=O)Oc2noc3ccc(Br)cc23)cc1`, the growth inhibition is -3.95%.

As for `CCCCC(CCCC)NCC(C)OC(=O)c1ccc(N)cc1` (stereo not given), the growth inhibition is -6%.

As for `O=C(Nc1c(Cl)cccc1Cl)Oc1cccnc1`, the growth inhibition was -23.1%.

As for `c1nnco1`, the growth inhibition was 6.85%.

Turning to `O=C/C=C/N=c1ccn(O)cc1`, the growth inhibition was 4.25%.

Consider `CO/N=C1\C(O)CC2C(C)(CCC3C2(C)CCC2(C)C4CC(C)(C)CCC4(C)CCC32C)C1C` (stereo not given), for which the growth inhibition is -1.45%.

`CC(C)(C)OC(=O)NC(Cc1ccccc1)C(=O)OCN1C(=O)C2C3C=CC(C2C1=O)C1C2C(=O)N(COC(=O)C(Cc4ccccc4)NC(=O)OC(C)(C)C)C(=O)C2C31` (stereo not given): the growth inhibition is 8.25%.

As to `CC1=NN(C(=O)c2ccncc2)C(=O)C1N=Nc1ccc([N+](=O)[O-])cc1Cl` (stereo not given), the growth inhibition was -2.1%.

For the molecule `Cc1ccc(C2(C)CC/C(=N/N=C3/CCC(C)(c4ccc(C)c(C)c4)c4cc(C)c(C)cc43)c3cc(C)c(C)cc32)cc1C` (stereo not given), the growth inhibition is -11.4%.

With `O=S(=O)(N=N/C=C1\C=CC=CN1O)c1cccs1`, the growth inhibition is -26.4%.

On to `O=C(/C=C(\C(=O)c1ccccc1)c1ccccc1)c1ccc(Cl)cc1`, for which the growth inhibition was -13.1%.

As for `C=CCSc1nc2ccc(NCn3c(=S)sc4ccccc43)cc2s1`, the growth inhibition was 41.9%.

For `CCC/C=C/C=C\C(=O)O[C@@H]1[C@@H](C)[C@]2(O)[C@@H]3C=C(C)C(=O)[C@H]3CC(COC(C)=O)=C[C@H]2[C@@H]2C(C)(C)[C@]12OC(C)=O`, the growth inhibition is -9.65%.

For the molecule `O=C1CCCCC1O` (stereo not given), the growth inhibition was -13.8%.

For `COc1ccc(C[C@@H](C(=O)N[C@@H](C)C(N)=O)N(C)C(=O)[C@@H]2CCCN2C(=O)[C@H](CC(C)C)NC(=O)C(C)NC(=O)OCc2ccccc2)cc1` (stereo not given in full) (Cbz-[ξA]LP[NMeY](Me)A-NH2), the growth inhibition was -38.2%.

For the molecule `Cc1ccc(N=Nc2ccc(C)cc2NC(=O)c2ccc(Cl)cc2)cc1`, the growth inhibition was 32.3%.

`O=C1c2ccc3ccccc3c2C(=O)c2ccc3ccccc3c21`: the growth inhibition was -12.3%.

For the molecule `CCOC(=O)c1c(-c2ccc(OC)cc2)c(C#N)c(=S)n(C2OC(COC(C)=O)C(OC(C)=O)C(OC(C)=O)C2OC(C)=O)c1-c1ccccc1` (stereo not given), the growth inhibition is 11.9%.

With `COc1ccc(C(=O)Oc2ccccc2C)cc1`, the growth inhibition is -6.8%.

Turning to `O=C1Oc2cc3c(c4cccc1c24)O[C@H](c1ccccc1)[C@@H](c1ccccc1)[C@@H]3c1ccc(Cl)cc1`, the growth inhibition was 3.3%.

As for `CN1C(=O)C(=O)n2c(cc3ccccc32)C1=O`, the growth inhibition was -0.25%.

As for `Cc1cc(C)c(C2CNCc3cc4c(cc32)CNCC4c2c(C)cc(C)cc2C)c(C)c1` (stereo not given), the growth inhibition is -62.8%.

In the case of `NCCO`, the growth inhibition is 13.2%.

As to `Cc1ccc(S(=O)(=O)Nc2nc3ccccc3c(=O)n2C2CCCCC2)cc1`, the growth inhibition is -19.5%.

Take `O=C1OC(c2ccc3c(c2)CCCC3)=C/C1=C/c1ccc2c(c1)OCO2`: the growth inhibition was 2.9%.

As for `O=C(Nc1cccc2ccccc12)OCC1CC1`, the growth inhibition is -34.9%.

On to `O=C1OCC2C(=O)N3Cc4cc5ccccc5nc4C3CC12` (stereo not given), for which the growth inhibition is -15.8%.

In the case of `C/C(=N/NC(=O)NN)c1cccc(O)c1`, the growth inhibition is -4.5%.
